This is a sample that favours compounds with a hit; in the whole collection about 3.4% have one here.
PLK1 PBD inh: qHTS for Inhibitors of PLK1-PDB (polo-like kinase 1 - polo-box domain): Primary Screen. Potency, µM, most hits filed as inhibitors. AID 720504, 2013. Plk1 PBD binding of FITC phosphopeptide, fluorescence polarization. Serine/threonine-protein kinase PLK1 (Homo sapiens), P53350. actives 2.8% (n = 360,000); note: series mostly up to about 57 µM; nearly all actives have a fitted effect of over 65% in size
GCN5L2 inh: qHTS Assay for Inhibitors of GCN5L2; AID 504327, 2011; Histone acetyltransferase KAT2A (Homo sapiens), Q92830; actives 0.21% (n = 390,000); GCN5L2 HAT assay, ThioGlo1 CoA-SH fluorescence; Potency, µM (doses to about 58.9 µM), usual class: inhibitors
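Titration-based screen in which CoA formation is detected via maleimide probe ThioGlo1 (50uM) turning fluorescent on thiol reaction; substrates H3(1-25) 75uM and acetyl-CoA 70uM, GCN5L2 20nM, 20 min incubation at room temperature.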
VDR inh: Inhibitors of the vitamin D receptor (VDR): qHTS. actives 0.93% (n = 400,000). AID 504847, 2011. Vitamin D3 receptor (Homo sapiens), P11473. VDR-SRC2-3 peptide fluorescence polarization, 2 h. Potency, µM, most hits filed as inhibitors
Target sequence (P11473 whole entry, looked up): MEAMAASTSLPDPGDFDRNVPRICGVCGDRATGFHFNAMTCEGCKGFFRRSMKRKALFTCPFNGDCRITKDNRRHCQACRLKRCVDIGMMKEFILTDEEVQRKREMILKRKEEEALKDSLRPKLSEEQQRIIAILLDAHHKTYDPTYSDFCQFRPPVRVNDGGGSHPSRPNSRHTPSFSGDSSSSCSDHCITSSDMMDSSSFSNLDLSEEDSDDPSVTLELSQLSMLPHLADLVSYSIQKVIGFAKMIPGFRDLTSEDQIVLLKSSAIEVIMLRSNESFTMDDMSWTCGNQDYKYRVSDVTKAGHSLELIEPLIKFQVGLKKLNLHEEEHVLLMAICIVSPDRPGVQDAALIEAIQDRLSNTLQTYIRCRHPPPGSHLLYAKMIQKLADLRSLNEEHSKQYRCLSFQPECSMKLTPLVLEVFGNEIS
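Compounds are added to VDR with labelled SRC2-3 coactivator peptide and held 2 h at room temperature. Inhibition of the VDR–peptide interaction is then read as a change in fluorescence polarization.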
Mito fusion yeast: qHTS Assay for Small Molecule Inhibitors of Mitochondrial Division or Activators of Mitochondrial Fusion; S. cerevisiae fusion-defective mutant growth rescue, CellTiterGlo 48 h; Potency, µM (top dose mostly 46.1 µM), usual class: activators; actives 0.23% (n = 320,000); AID 485298, 2010; note: nearly all actives have a fitted effect of over 45% in size
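Temperature-sensitive fusion-defective S. cerevisiae (e.g. fzo1-1, mgm1-5) were grown with compound in YPEG medium (3% ethanol, 3% glycerol) for 48 hours at 37C. Growth rescue was measured as viability by CellTiterGlo luminescence after 10 minutes at ambient.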
PKM2 activator: qHTS Assay for Activators of Human Muscle isoform 2 Pyruvate Kinase. Potency, µM (series often up to 57.5 µM), most hits filed as activators. actives 0.34% (n = 260,000). purified PKM2, Kinase-Glo ATP luminescence, activation; response scale: 0% is enzyme alone, no compound; note: nearly all actives have a fitted effect of over 55% in size
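Kinase-Glo luminescence reports ATP generated from ADP (0.1 mM) and PEP (0.5 mM) by purified hPK-M2 after 1 h at room temperature, pH 7.2 imidazole buffer; intermediate enzyme activity allows detecting inhibitors and activators.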
GLS inhibitor: qHTS for Inhibitors of Glutaminase (GLS); Glutaminase kidney isoform, mitochondrial (Homo sapiens), O94925; GLS enzymatic activity, qHTS titration; Potency, µM (top dose mostly 45.5 µM), most hits filed as inhibitors; actives 0.21% (n = 410,000)
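hKGA; 45 mM KH2PO4 pH 8.2 + 0.02% Tween-20; cpd via pin tool; 1 mM Gln soln; GluOx/HRP/Amplex Red; RT 30 min; fluor. t0 & final.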
Of the large screens only hits and unclear results are named; the others gave an inactive call; ! = not active in a repeat. Calls come from the whole dose curve; as a rule, active = well fitted curve in the direction sought with a large enough effect; inconclusive = small, poorly fitted or top-dose-only effect, or another doubt; inactive = no such curve, though single readings can be large; an effect the other way counts as inactive or inconclusive.

O=C(CCSc1nnc2ccc3ccccc3n12)Nc1ccc(F)cc1	PLK1 PBD inh 30µM
O=c1c(C(c2ccc(O)cc2)c2c(O)nc3n(c2=O)CCS3)c(O)nc2n1CCS2	PLK1 PBD inh 6µM, VDR inh inconclusive
COC(=O)C1=C(C)N(CCc2c[nH]c3ccccc23)C(=O)/C1=C\N(C)C	PLK1 PBD inh 23.8µM, VDR inh inconclusive
CC(C)C(=O)N1CCN(C2=NS(=O)(=O)c3ccccc32)CC1	PLK1 PBD inh 6.7µM
Cc1c(N=O)c(-c2ccccc2)n(O)[n+]1[O-]	none (no result: GCN5L2 inh, VDR inh, Mito fusion yeast, PKM2 activator)
C[C@]12CCC(=O)C=C1CC[C@@H]1[C@@H]2[C@@H](O)C[C@]2(C=O)[C@@H](C(=O)CO)CC[C@@H]12	none (no result: PKM2 activator)
Cc1cc(C(=O)Nc2ccc(Nc3ccccc3)cc2)ccc1[N+](=O)[O-]	PLK1 PBD inh 3.4µM, VDR inh 25µM, GLS inhibitor 16µM
N/C(=N\OC(=O)Cc1ccccc1)c1ccccn1	PLK1 PBD inh 12µM, GLS inhibitor inconclusive
COC(CNC(=O)CCc1c(C)nc2c(-c3ccc(F)cc3)c(C)nn2c1C)OC	PLK1 PBD inh 30µM
Cc1cc(Sc2ccc([N+](=O)[O-])cn2)ccc1Br	none (no result: GCN5L2 inh, Mito fusion yeast, PKM2 activator)
COc1ccc(C=C2C=C(C(C)(C)C)C(=O)C(C(C)(C)C)=C2)cc1OC	PLK1 PBD inh 30µM, VDR inh inconclusive
O=[N+]([O-])c1ccc(Cl)c(/C=N/n2c(COc3ccccc3)n[nH]c2=S)c1	PLK1 PBD inh 24µM, VDR inh inconclusive
CC(C)CC(NC(=O)OC(C)(C)C)C(=O)NCc1ccccc1 (stereo not drawn)	none
CCOC(=O)[C@H]1NN=C(C(=O)OC)[C@@H]1c1ccccc1	PLK1 PBD inh 38µM, VDR inh inconclusive
Cc1cccc(N2CC(C(=O)Nc3ccc4c(c3)OCCO4)CC2=O)c1C (stereo not drawn)	none
COc1ccc(C(=O)Nc2ccc([N+](=O)[O-])cn2)cc1OC	none
CCOc1ccc(N2CC(C(=O)OCC(=O)c3ccc(OC)cc3)CC2=O)cc1 (stereo not drawn)	PLK1 PBD inh 30µM, VDR inh inconclusive (no result: PKM2 activator)
COc1ccc(C(=O)CCC(=O)O)c2ccccc12	none (no result: PLK1 PBD inh, Mito fusion yeast, PKM2 activator)
Cc1nc2ccc([N+](=O)[O-])cc2nc1C	none (no result: PKM2 activator)
COc1ccc(C2Nc3ccccc3C(=O)N2Cc2ccco2)cc1CN1C(=O)c2ccccc2C1=O (stereo not drawn)	PKM2 activator 20µM!
COc1cc(/C=N/N=C2/SCC(=O)N2c2ccc(O)cc2)ccc1O	PLK1 PBD inh 2.99µM, VDR inh 17.8µM, GLS inhibitor inconclusive
COCCN(CCOC)C(=O)c1cc2c(=O)n3ccccc3nc2s1	GCN5L2 inh 18µM
O=C(/C=C/Sc1ccccc1)c1ccc(Cl)cc1	VDR inh 56µM
CC(C)CN(CC(C)C)C(=O)C1CCCN(S(=O)(=O)c2ccc3c(c2)oc(=O)n3C)C1 (stereo not drawn)	none (no result: PLK1 PBD inh, Mito fusion yeast, PKM2 activator)
O=C(NC1CCSC1=O)c1ccc(Oc2cccc(C(F)(F)F)c2)nc1 (stereo not drawn)	PLK1 PBD inh 21.2µM
CCc1nn(CC(=O)N2CCC(C)CC2)c(=O)c2cc3occc3n12	none (no result: PLK1 PBD inh, Mito fusion yeast, PKM2 activator)
O=c1c(C(c2c(O)nc3n(c2=O)CCS3)c2cccc3ccccc23)c(O)nc2n1CCS2	PLK1 PBD inh 30µM, VDR inh inconclusive
COc1ccc(C(CC(=O)O)NS(=O)(=O)c2ccc3c(c2)N(C(C)=O)CC(C)O3)cc1 (stereo not drawn)	PLK1 PBD inh 26.7µM
NC(=O)c1ccccc1NC(=O)c1ccccc1Cl	none
CC1NC(=O)NC1CCCCC(=O)O (stereo not drawn)	PLK1 PBD inh 11µM
Cc1cc(NC(=O)CN2CCN(c3ccccc3O)CC2)no1	none

Screens as filed in PubChem.
